Source: the supplement of paper PMC6555819

Tests used:
Assay in all cases: PBM binding z-score (relative to random genomic background probes); higher = stronger binding; sequences stand for … in GC…GCGATTGACAGCGTAGAATGAAGG
[1] = system: PPARg:RXRa IVT, anti-PPARg (NR concentration 270 nM, RXRa partner concentration 90 nM)
Summary of the method: (§1)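 Probes were double-stranded and carried 34-nt variable regions with direct-repeat seeds, single-nucleotide variants, half-site ablations and random human genomic background sequences, printed on custom Agilent 4×180K protein-binding microarrays. Arrays were incubated 1 h with ligand-free nuclear receptor dimers in PBS pH 7.4, 2% milk, 0.02% Triton X-100, 1 mM DTT, 0.2 mg/mL BSA and 0.4 mg/ml salmon testes DNA. Antibodies against each partner (one per run) detected binding, and scanned fluorescence was regression-normalized. Binding z-scores use the random background probes as reference.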

[2] = system: PPARg DBDmut:RXRa IVT, anti-PPARg (DBD mutation: PPARg1 K132A/R137A, NR concentration 270 nM, RXRa partner concentration 90 nM)
Summary of the method: as §1

[3] = system: PPARg DBDmut IVT, anti-PPARg (DBD mutation: PPARg1 K132A/R137A, NR concentration 270 nM)
Summary of the method: as §1

[4] = system: PPARg homodimer (NR concentration 180 nM)
Summary of the method: as §1

[5] = system: PXR:RXRa (NR concentration 270 nM, RXRa partner concentration 90 nM)
Summary of the method: as §1

[6] = system: PXR homodimer (NR concentration 270 nM)
Summary of the method: as §1

[7] = system: RARa:RXR (NR concentration 270 nM, RXRa partner concentration 90 nM)
Summary of the method: as §1

[8] = system: RARa homodimer (NR concentration 270 nM)
Summary of the method: as §1

[9] = system: RARb:RXRa (NR concentration 270 nM, RXRa partner concentration 90 nM)
Summary of the method: as §1

[10] = system: RARb homodimer (NR concentration 270 nM)
Summary of the method: as §1

| Sequence | PBM binding z-score [1] | PBM binding z-score [2] | PBM binding z-score [3] | PBM binding z-score [4] | PBM binding z-score [5] | PBM binding z-score [6] | PBM binding z-score [7] | PBM binding z-score [8] | PBM binding z-score [9] | PBM binding z-score [10] |
| --- | --- | --- | --- | --- | --- | --- | --- | --- | --- | --- |
| ATCGAAAGGTCCACGAGGTGAGTATACACCGTTT | 0.791 | 0.466 | 0.248 | 0.167 | 0.264 | -0.268 | 0.714 | 0.24 | 1.66 | 1.2 |
| CGAACTAGGTCGTCCAGGACAGTGAATACATTGA | 4.97 | 0.213 | 0.237 | -0.545 | 0.256 | -0.263 | 0.281 | -0.365 | 1.14 | 0.392 |
| GTTACAGGGTCAAGGCCAGAGTACGCGTATTGAT | 4.35 | 0.698 | 0.735 | 2.94 | 3.92 | 0.672 | 4.89 | 0.693 | 4.52 | 4.1 |
| TAGCCTAGTTCATGCGGGCCAGTATAGTGTCGGC | 0.949 | -0.253 | -0.528 | -0.545 | 0.59 | 0.113 | -0.185 | -0.774 | 1.05 | 0.519 |
| CGTACAAGGTCAAAGGTCAGTGAAGAGATGACGG | 7.09 | 2.61 | 3.6 | 5.49 | 7.22 | 2.17 | 9.15 | 4.68 | 5.95 | 5.35 |
| AGAATGAGGTCACCAAAGATCAGGGAAACGCTTG | 7.35 | 1.62 | 0.808 | 3.69 | 5.47 | 1.12 | 5.82 | 1.69 | 5.43 | 4.08 |
| GCATATAGGTAATACAAGGTCAAAGTCCGATTGT | 4.1 | 0.883 | 0.92 | 1.97 | 4.93 | 2.12 | 4.47 | 1.17 | 2.92 | 3.79 |
| ATCGAAAGGTCTAAGGTGAGTATACCCACCCGAA | 1.2 | 0.696 | 0.446 | 0.384 | 0.515 | 0.247 | 1.35 | 0.59 | 1.53 | 1.08 |
| GCTTACAGGTCAAAGGTTATAGCATGAATAGAAT | 6.3 | 2.55 | 3.43 | 3.21 | 6.17 | 0.923 | 7.96 | 0.992 | 4.93 | 3.69 |
| CCGAGTTGGTCAAGGTCACACACGCTATAGGTAC | 3.09 | 0.702 | 0.995 | 3.6 | 4.94 | 5.4 | 4.96 | 2.02 | 4.17 | 4.42 |
| AATAAAGGGTCATCGTAGGCCAGAGTACGCACAG | 4.41 | 1.5 | 1.46 | 5.38 | 5.11 | 1.02 | 5.67 | 3.37 | 5.11 | 4.11 |
| CCTACTCGGCCAAAAAGGTCATTGATGCCGATAA | 2.03 | -0.62 | -0.0585 | 3.26 | 4.83 | 3.27 | 4.83 | 1.71 | 4.07 | 4.59 |
| CGAACTAGGTCATCCAGGTCAGTGAATACATTGA | 8.34 | 6.69 | 1.38 | 4.66 | 3.99 | 7.58 | 3.63 | 1.17 | 4.3 | 4.14 |
| ATATGTAGGTTAAGCGTCATTCAGGTTGGTTCGC | 7.49 | 1.71 | 1.99 | 1.04 | 0.685 | -0.178 | 0.705 | 0.512 | 1.17 | 0.88 |
| TCTTGTAGATCAACAGGAGGTTAATAAAGATCGA | 0.851 | 0.688 | 0.752 | 0.0813 | 0.776 | -0.162 | 1.23 | 0.176 | 0.533 | 0.497 |
| TGAATGAGGTTAAATATCAGGGAACGTGGCGTCG | 2.35 | 0.916 | 0.956 | 0.766 | 1.35 | 0.413 | 1.91 | 0.347 | 2.17 | 0.735 |
| AGTCAAAGTTCAGGACGAGGTAACGTTAAGCACG | 1.92 | 0.603 | 0.235 | 2.35 | 3.11 | 1.65 | 2.78 | 0.838 | 4.3 | 3.3 |
| CGTCAAAGTTCAACTGAGGTAACGTAAAGCACGC | 2.31 | 0.285 | 0.242 | 3.03 | 5.86 | 4.5 | 4.36 | 1.6 | 5.41 | 4.06 |
| GCTGCTAGTTCAACTGATGGTCAGCTAAAGCTCG | -0.512 | -0.37 | -1.33 | -0.347 | 0.398 | -0.4 | 0.418 | -1.04 | 1.62 | 1.21 |
| GGAACGAGGTCAAAGTTGATAGCATCTGTCGACG | 6.45 | 0.31 | 1.24 | 2.56 | 5.91 | 2.54 | 6.93 | 0.429 | 5.18 | 4.02 |
| CAAACTAGGTCAAGGTCTAAGTCGGTTTGTGCCA | 8.57 | 4.39 | 3.12 | 2 | 1.67 | 0.201 | 2.3 | 0.357 | 4.24 | 3.49 |
| TATACAAGGTCAAAGGCCAGAGTACGAATGTCGA | 5.15 | 1.68 | 2.18 | 2.34 | 4.53 | 0.743 | 5.37 | 0.491 | 5.27 | 4.35 |
| TGTCAACGTTCAAAGGTAACGTAAGTATCCACAC | 1.78 | 0.941 | 0.758 | 0.252 | 0.578 | -0.0241 | 1.36 | 0.107 | 1.46 | 1 |
| CGAACTAGGTCATTGACAGGACAGTGGATAGTAA | 7.98 | 2.72 | 1.77 | 1.39 | 1.52 | 0.501 | 2.02 | -0.303 | 3.53 | 2.83 |
